This is an account of results in PubChem BioAssay.

For part of these data: Potency and affinity values are given separately. Inconclusive results are not listed. A number with no mark means an inactive call. The list shows a part of the results. Where a call stands in place of a potency, no number is given. Calls of active or inactive are those of the source. Unless noted, the rule behind the calls is not given here.

The nature of assay [1]: cytotoxicity in PAX8-dependent RMG-1 cells, dose response, cell-based, cherry-pick (AID 687029;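 active = signal drop whose fitted half-maximal concentration is at most twice the top valid dose, in every test run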;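 note: cells exposed to compound for 96 hours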). To be noted: RMG-1 viability, CellTiterGlo ATP luminescence, 96 h; series mostly up to 35 µM. On the technique in general: Cellular ATP, detected with luciferase, serves as a proxy for viable cell number.
The nature of assay [2]: non-specific cell cytotoxicity, dose response, cytotoxicity control for PAX8 inhibitor project, plate reader, dry powder samples (AID 743021). As to conditions: cell line, non-specific cytotoxicity counter-screen; series mostly up to 35 µM.
Assay [3] can be described thus: HepG2 cell cytotoxicity, dose response, cytotoxicity control, plate reader, cherry-pick, antagonist series (AID 743416). As to conditions: series mostly up to 26 µM.
Assay [4] addresses Melanocortin receptor 4 (Homo sapiens) (UniProt P32245). Nature of the assay: MC4R antagonists, dose response, counter-screen for LGR2 antagonist project, cell-based, plate reader, cherry pick (AID 743444). As to conditions: MC4R-expressing cells, antagonist mode; series mostly up to 35 µM.
Assay [5] in a line: inhibitors of CMV-promoter luciferase reporter, dose response, counter-screen for Pax8 inhibitor project, cell-based, HEK293, luminescence, dry powder (AID 743020;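 active = signal-lowering compounds whose fitted half-maximal concentration is at or below twice the top tested dose in every run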;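 note: HEK293 cells stably expressing the CMV luciferase reporter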). To be noted: SteadyGlo luminescence, 24 h; series mostly up to 35 µM.
The nature of assay [6]: cytotoxicity in IOSE-T80 ovarian epithelial cells, dose response, selectivity assay for PAX8 inhibitor project, cell-based, cherry-pick (AID 687032;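 active = fitted half-maximal concentration for viability loss no higher than twice the top valid dose, in every repeat run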;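 note: cells exposed to compound for 96 h before reading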). As to conditions: CellTiterGlo ATP luminescence, 96 h; series mostly up to 35 µM.
Assay [7] in a line: A549 cell cytotoxicity, dose response, cytotoxicity control, plate reader, cherry-pick, antagonist series (AID 743412). To be noted: series mostly up to 26 µM.
A short description of assay [8]: DNA binders by acridine orange displacement, dose response, counter-screen for EWS/Fli inhibitor project, biochemical, fluorescence polarization, cherry-pick (AID 720586;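 active = fitted curve reaches a 35% signal fall AC35 below twice the sample's top valid tested dose, actives reach about 48 µM in these data; inactive = the rest, including activity in the rising direction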;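 note: lower polarization ratio signals compound binding to DNA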). To be noted: salmon sperm DNA acridine orange fluorescence polarization; series mostly up to 68 µM. In general terms: Counterscreens check selectivity or assay interference.
Assay [9] in a line: IGROV1 ovarian cancer cell cytotoxicity, dose response, PAX8 inhibitor project, plate reader, dry powder samples (AID 743043).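 Note: more negative means fewer viable cells or more cytotoxicity.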 As to conditions: series mostly up to 35 µM.
Assay [10] in a line: NIH:OVCAR-3 ovarian cancer cell cytotoxicity, dose response, PAX8 inhibitor project, plate reader, dry powder samples (AID 743044). To be noted: NIH:OVCAR-3 ovarian cancer cell viability, active compounds read low; at 4.2 µM unless noted.
Assay [11] is described as follows: IOSE-T80 ovarian epithelial cell cytotoxicity, dose response, cytotoxicity control for PAX8 inhibitor project, plate reader, dry powder samples (AID 743045).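 Note: more negative values mean more cell killing.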 As to conditions: IOSE-T80 ovarian epithelial cells; series mostly up to 35 µM.
Assay [12] is described as follows: A2780 ovarian cancer cell cytotoxicity, dose response, cytotoxicity control, plate reader, dry powder samples (AID 743046). To be noted: series mostly up to 35 µM.
Assay [13] is described as follows: cytotoxicity in OVCAR8 ovarian cancer cells, dose response, PAX8 project, cell-based, plate reader, dry powder samples (AID 743197). To be noted: series mostly up to 35 µM.

Regarding `CC(=O)OC1CC(OC2C(O)CC(OC3C(O)CC(OC4CCC5(C)C(CCC6C5CC(O)C5(C)C(C7=CC(=O)OC7)CCC65O)C4)OC3C)OC2C)OC(C)C1OC1OC(CO)C(O)C(O)C1O` (stereo unspecified), the result in [1] and in [2] was inactive.

For `COc1ccc(C[C@H]2NC[C@H](O)[C@H]2OC(C)=O)cc1`, the result in assay [1] and in assay [2] was inactive.

Consider `COc1cc2c(cc1OC)CN(c1ccc([N+](=O)[O-])c(C(F)(F)F)c1)CC2`, for which the result in [3] and in assay [4] was inactive.

Consider `CCCCN=C[C@]12CCC(O)CC1(O)CCC1[C@@H]2CC[C@]2(C)[C@H](C3C=CC(=O)O3)CCC12O` (stereo partly specified), for which the compound was classed as inactive in assay [5].

For `C[C@]12CCC3C(CCC4=CC(O)CC[C@@]43/C=N/O)C1(O)CCC2C1=CC(=O)OC1` (stereo partly specified), the compound was called inactive in assay [5].

For `CC(C)(O)/C=C/C(=O)C(C)(O)C1C(O)CC2(C)C3CC=C4C(C=C(O)C(=O)C4(C)C)C3(C)C(=O)CC12C` (stereo unspecified), the outcome in [6] and in [2] was inactive.

Take `Clc1cccc(N2Cc3cc(-c4ccccc4)ccc3-n3nncc3C2)c1`: the result in [7] and in assay [3] was inactive.

As to `O=c1c2ccccc2nc(/C=C/c2ccc([N+](=O)[O-])o2)n1-c1ccc(O)cc1`, the outcome in assay [4] was inactive.

`COc1cccc(-c2nc3ccc(N4CCN(C)CC4)cc3[nH]2)c1`: the result in [3] was inactive.

On to `C[C@]12CC[C@H](O)C[C@H]1CC[C@@H]1C2CC[C@]2(C)[C@@H](C3=CC(=O)OC3)[C@@H](O)C[C@]12O` (stereo partly specified), for which the compound was called inactive in assay [8].

Consider `CC1OC(OC2C=C3CCC4C(CCC5(C)C(c6ccc(=O)oc6)CCC45O)C3(C)CC2)C(O)C(OC2OC(CO)C(O)C(O)C2O)C1O` (stereo unspecified), for which the outcome in [1] and in assay [2] was inactive.

In the case of `O=C(Cc1ccccn1)N1CCCCN2[C@@H](CO)[C@@H](c3ccc(-c4ccc(F)cc4)cc3)[C@@H]2C1`, the call in assay [6], in assay [5], in [2], in assay [9], in assay [11] and in [12] was inactive. Further, the result in assay [13] was inactive. In assay [10], the max activity is 9.98%.

Turning to `C[C@@H]1O[C@@H](O[C@@H]2C=C3CC[C@@H]4C(CC[C@]5(C)[C@@H](c6ccc(=O)oc6)CC[C@]45O)[C@@]3(C)CC2)[C@H](O)[C@H](O)[C@H]1O` (stereo partly specified), the outcome in assay [2] was inactive.

For `CC1CC(C)(O)CC(C(O)CC2CC(=O)NC(=O)C2)C1=O` (stereo unspecified), the result in [5] and in assay [2] was inactive.

Consider `O=c1[nH]c2ccccc2n1C1CCN(C(c2ccccc2OC(F)(F)F)c2nnnn2Cc2ccccc2)CC1` (stereo unspecified), for which the compound was classed as inactive in assay [3].

With `COC(=O)C1=C(c2ccc(F)cc2OCc2ccccc2)C[C@@H]2CC[C@H]1N2C(=O)NCc1ccc(C(F)(F)F)cc1`, the outcome in assay [1] and in [2] was inactive.

For `COC1=C(C)C(=O)C2=C(C1=O)C(CO)N1C(C#N)C3CC4C(C1C2N1CCOC41)N3C` (stereo unspecified), the compound was called inactive in [1] and in [2].

On to `C[C@]12CC[C@H]3[C@@H](CC[C@]4(O)C[C@@H](O)CC[C@]34C=O)[C@@]1(O)CC[C@@H]2C1=CC(=O)OC1`, for which, in assay [2], the result was inactive.

For the compound `CCC(C)(O)C(=O)OC1C(=O)OC2CC3C(C)=CC(=O)C(O)C3(C)C3C4(O)OCC23C1C(C)C4O` (stereo unspecified), the compound was classed as inactive in [5] and in [2].

Take `COC(=O)c1ccc(NC(=O)CSc2nc3ccc(N4C(=O)C5C6C=CC(C6)C5C4=O)cc3s2)cc1` (stereo unspecified): the compound was called inactive in [7].

For `CCC(c1nnnn1Cc1ccccc1)N1CCC(n2c(=O)[nH]c3ccccc32)CC1` (stereo unspecified), the compound was classed as inactive in assay [5].

As to `O=c1[nH]c2ccccc2n1C1CCN(C(c2cccs2)c2nnnn2-c2ccc3c(c2)OCCO3)CC1` (stereo unspecified), the compound was called inactive in [5].

With `O=C(O)c1nn(Cc2ccc(Cl)cc2Cl)c2ccccc12`, the outcome in [7], in assay [3] and in assay [4] was inactive.

Consider `CC(C)(C)n1cc(C(=O)c2ccc3ccccc3c2O)cn1`, for which the result in assay [3] was inactive.

For `CCCCCCCCCCCCn1ccc(=N)cc1`, the result in [1] and in assay [2] was inactive.

Turning to `CC(N)C(=O)NC1C2C(=C(O)CC(O)C2O)C(=O)OC1(C)C(Cl)Cl` (stereo unspecified), the call in [1] and in [2] was inactive.

For `N#CC(C#N)=NNc1ccc(-n2ccc(C(F)(F)F)n2)cc1`, the result in [1] and in assay [2] was inactive.

In the case of `N#Cc1ccc2nc(-c3ccc(CN4CCC(n5c(=O)[nH]c6ccccc65)CC4)cc3)c(-c3ccccc3)nc2c1`, the result in [1] and in assay [2] was inactive.
